# In the library only some 0.55% were active in any assay of this set; here they are far more common.
# ERG Ets-DNA blk – qHTS for Small Molecule Inhibitors of the ERG Ets/DNA interaction | Transcriptional regulator ERG (Homo sapiens), P11308 | fluorescence polarization, His-ERG Ets domain / labelled DNA | Potency, µM (highest dose often 76.9 µM), actives largely listed as inhibitors | hit rate 0.028% among 370,000 | AID 624246, 2012; active means well fitted inhibition curve with a large enough effect in the polarisation, with a control signal flat; inconclusive means small, poorly fitted or top-dose-only effect, or effect the other way, or a change in a side signal; inactive means no such curve, though single readings can be large or run the other way; the % refers to the polarisation;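 further: polarization taken with two DNA probes labelled with fluorescein and Texas red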
# Target sequence (P11308 whole entry, looked up, the tested form may be a part): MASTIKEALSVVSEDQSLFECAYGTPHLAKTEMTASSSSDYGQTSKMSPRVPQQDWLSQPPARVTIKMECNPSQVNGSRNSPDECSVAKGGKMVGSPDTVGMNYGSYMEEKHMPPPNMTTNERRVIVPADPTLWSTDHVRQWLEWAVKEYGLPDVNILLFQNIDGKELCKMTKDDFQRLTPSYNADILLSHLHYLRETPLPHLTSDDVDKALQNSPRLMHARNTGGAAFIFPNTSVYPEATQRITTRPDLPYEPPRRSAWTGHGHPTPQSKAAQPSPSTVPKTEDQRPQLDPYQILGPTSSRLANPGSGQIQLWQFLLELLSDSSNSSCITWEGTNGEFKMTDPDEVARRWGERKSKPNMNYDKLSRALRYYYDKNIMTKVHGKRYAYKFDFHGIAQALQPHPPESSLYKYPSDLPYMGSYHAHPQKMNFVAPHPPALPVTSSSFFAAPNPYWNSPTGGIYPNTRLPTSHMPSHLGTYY
#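 His-tagged ERG Ets domain (1 uM in the protein solution; 300mM KCl, 50mM Tris-HCl, 1mM EDTA, 1mM DTT, pH 7.5) received compound, then a probe mix of 5 nM fluorescein-DNA and 100nM Texas-615-DNA. Fluorescence polarization was read for both dyes.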
# Tb PFK inh-1 – qHTS Assay to Find Inhibitors of T. brucei phosphofructokinase; T. brucei PFK, ADP-Glo luminescence; hit rate 0.17% among 330,000; Potency, µM (titrated, usually from 57.5 µM), most hits filed as inhibitors; ATP-dependent 6-phosphofructokinase (Trypanosoma brucei brucei), O15648; further: nearly all actives have a fitted effect of over 60% in size
#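 Luminescent ADP detection (ADP-Glo, two-step: ATP depletion then ADP-to-ATP conversion for luciferase) reported PFK activity after 45 min room-temperature reaction of 1.25 nM enzyme with 0.5 mM F6P and 0.1 mM ATP at pH 8.0.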
# A-T KAP1 phos – qHTS Assay for Identifying a Potential Treatment of Ataxia-Telangiectasia. F2112 A-T fibroblasts, KAP-1 phosphorylation AlphaLISA; neocarzinostatin DNA damage 30 min before lysis. Potency, µM (titrated, usually from 57.5 µM), actives largely listed as activators. hit rate 0.19% among 320,000. AID 485349, 2010; further: nearly all actives have a fitted effect of over 45% in size
#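 hTERT-immortalized A-T patient fibroblasts (F2112), 500 cells/well in OPTI-MEM, 1% FBS, got compounds for 60 min, then NCS for 30 min at 37C. Lysates were then assayed for phospho-KAP-1 by AlphaLISA (anti-pKAP1 donor, anti-KAP1 acceptor beads), 6 hr at 25C.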
# ASM inhibitor – Inhibitors of Secretory Acid Sphingomyelinase (S-ASM): qHTS; Sphingomyelin phosphodiesterase (Homo sapiens), P17405; placental ASM, HMU-PC fluorogenic substrate, 60 min; Potency, µM (top dose mostly 57.5 µM), hits mostly inhibitors; hit rate 0.006% among 340,000; AID 504937, 2011
#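 Fluorogenic HMU-PC substrate (9 uM final) is turned over by placental ASM in 60 min at 37 C after a 10 min compound preincubation. Reaction ended by alkaline stop (pH 10), with fluorescence read at 386/447 nm.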
# KAT2A inh – qHTS Assay for Inhibitors of GCN5L2. hit rate 0.21% among 390,000. GCN5L2 HAT assay, ThioGlo1 CoA-SH fluorescence. Histone acetyltransferase KAT2A (Homo sapiens), Q92830. Potency, µM (titrated, usually from 58.9 µM), most hits filed as inhibitors
#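 qHTS, 1536-well. 20nM enzyme, pH 7.5 HEPES/EDTA/Tween-20 buffer; 15 min compound preinc., RT. Start: 75uM H3(1-25), 70uM AcCoA, 50uM ThioGlo1. Read Ex340/Em540 at t=0 (autofluorescence flag) and t=20 min.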
# p53 reactivator – qHTS assay for re-activators of p53 using a Luc reporter; H1299 p53-A138V BP100-luciferase reporter, luminescence, 24 h; Potency, µM (series often up to 92.2 µM), hits mostly activators; hit rate 0.063% among 320,000; AID 504706, 2011; further: nearly all actives have a fitted effect of over 45% in size
#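 H1299 (p53-null), stable ts p53-A138V + BP100-Luc; 1000 cells/well, Opti-MEM/10% FBS; cpd 4 pt, 1:5; 24 h, 37 deg C, 5% CO2; detection reagent 10 min RT; luminescence.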
# Tb PFK KinaseGlo – Tb PFK orthogonal confirmatory assay using ATP depletion (Kinase-Glo Plus) as an alternative measure of Tb PFK activity: Hit Validation | Potency, µM (highest dose often 57.5 µM) | AID 504636, 2011 | Tb PFK enzyme, ATP depletion, Kinase-Glo Plus luminescence | hit rate 47% among 1,100 | shares compounds with Tb PFK inh-1; calls by dose curve; further: nearly all actives have a fitted effect of over 60% in size
# Tb PFK inh-2 – Inhibitors of T. brucei phosphofructokinase: Hit Validation | hit rate 41% among 1,100 | purified T. brucei PFK, ADP-Glo luminescence, 45 min | shares compounds with Tb PFK inh-1 | AID 504637, 2011 | Potency, µM (highest dose often 57.5 µM), most hits filed as inhibitors; further: nearly all actives have a fitted effect of over 60% in size
# Numbers stand for hits; 0 = inactive; ? = inconclusive; - = no result shown; [ ] = another dose, or the depositor's remark. Unless noted, the call rests on the fitted dose curve; in most records, active means well fitted curve in the direction sought with a large enough effect; inconclusive means small, poorly fitted or top-dose-only effect, or another doubt; inactive means no such curve, though single readings can be large; an effect the other way counts as inactive or inconclusive.
SMILES,ERG Ets-DNA blk,Tb PFK inh-1,A-T KAP1 phos,ASM inhibitor,KAT2A inh,p53 reactivator,Tb PFK KinaseGlo,Tb PFK inh-2
O=C(CSc1ccncc1)Nc1ccc(S(=O)(=O)Nc2nccs2)cc1,0,19µM,0,0,0,0,13.5µM,26.9µM
CN1CCCC2(CCN(C(=O)c3ccco3)CC2)C1,-,-,-,-,0,-,-,-
Clc1ccc(CSC2=NCCCN2)cc1Cl,0,5.4µM,0,0,0,0,11µM,21µM
CN[C@@H](Cc1c[nH]c2ccccc12)C(=O)O,-,-,-,-,0[0.501 µM],-,-,-
Nc1nccc(-c2c(-c3ccc(F)cc3)ncn2C2CCNCC2)n1,-,-,-,-,0,-,-,-
CCn1c(N)c(C(=O)NC)sc1=S,0,?,0,0,0,0,9.5µM,19µM
Cn1cccc1/C=C1\SC(=S)N(CC(=O)O)C1=O,0,?,0,0,0,0,-,-
CCC1(CCCC(=O)c2ccc(F)cc2)C(=O)NC(=S)NC1=O,0,0,0,0,0,0,-,-
CC(C)NS(=O)(=O)c1ccc(OCC(=O)N2CCN(Cc3ccccc3)CC2)c(Cl)c1,0,0,0,0,0,0,-,-
O=C(O)c1ccc(-n2cccc2/C=C2/SC(=O)N(CC(=O)N3CCCC3)C2=O)cc1,0,?,0,0,?,0,4.78µM,5.36µM
Cc1cccc(CNCCc2ccccc2)n1,0,0,0,0,0,0,-,-
[S]=[Sb][S][Sb]=[S],-,-,-,-,0,-,-,-
NCCCCCc1nnc(SCc2ccc(Cl)c(Cl)c2)o1,0,24µM,0,0,0,0,13µM,30µM
NCCCP(=O)(O)CC1CCCCC1,-,-,-,-,0,-,-,-
O=C(O)c1ccc(-n2cccc2/C=C2/NC(=O)N(c3ccccc3)C2=O)cc1,0,?,0,0,?,0,?,19µM
O=C(COc1ccccc1F)Nc1ccc(S(=O)(=O)Nc2nccs2)cc1,0,4.78µM,0,0,0,0,2.13µM,6.01µM
CCCCC/C=C\C/C=C\C/C=C\C/C=C\CCCC(=O)N[C@H](C)CO,-,-,-,-,0,-,-,-
O=C(COc1ccc(F)cc1Cl)Nc1ccc(S(=O)(=O)Nc2nccs2)cc1,0,1.2µM,0,0,0,0,0.953µM,1.07µM
C=C1[C@@H]2C[C@]3(C(CC2=O)[C@]24C5C[C@H]3[C@H]2N(CC)C[C@]5(C)CC[C@@H]4O)[C@@H]1O (some centres not stated),-,-,-,-,0,-,-,-
N#CCCN,-,-,-,-,0,-,-,-
Clc1nssc1=Nc1nncs1,0,4.3µM,0,0,2.2µM,0,12µM,9.5µM
Clc1ccc(CN2C3=NCCCN3c3ccccc32)cc1Cl,0,13.5µM,0,0,0,0,7.57µM,13.5µM
NC(=O)c1c(-c2cccs2)csc1N,0,?,0,0,0,0,0,?

# Screens (PubChem BioAssay)
